In PubChem BioAssay AID504905 (The Scripps Research Institute Molecular Screening Center, 2011):
The list shows a part of the results. Values without a mark were called inactive. Active and inactive are the calls of the source. No stated cut-off is given here; in the data, active means activation above about 17%; inactive means the rest.

Each compound was assayed against 5-hydroxytryptamine receptor 5A (Homo sapiens) (UniProt P47898) (assay: HTR5A agonists in cells, counter-screen for OPRM1-OPRD1 heterodimer agonist project, cell-based, luminescence (AID 504905;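 further: 0% = vehicle-treated cells and 100% = reference agonist response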)). Conditions: HTR5A agonist counterscreen, at 9.3 µM, active compounds read high.
Chain of 5-hydroxytryptamine receptor 5A (Homo sapiens) (P47898 whole entry, looked up): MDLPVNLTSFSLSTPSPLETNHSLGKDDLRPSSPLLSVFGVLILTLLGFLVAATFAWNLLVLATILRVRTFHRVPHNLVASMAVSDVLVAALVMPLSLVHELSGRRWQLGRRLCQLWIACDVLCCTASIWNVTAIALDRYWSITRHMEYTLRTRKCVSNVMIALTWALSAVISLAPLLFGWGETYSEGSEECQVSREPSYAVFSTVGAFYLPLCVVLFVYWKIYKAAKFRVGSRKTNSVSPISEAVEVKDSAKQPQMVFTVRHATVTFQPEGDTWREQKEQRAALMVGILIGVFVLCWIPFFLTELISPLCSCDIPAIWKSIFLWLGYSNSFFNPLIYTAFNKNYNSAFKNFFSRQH
`Cc1ccc(CN(C(=O)c2sc3ccccc3c2Cl)C2CCS(=O)(=O)C2)cc1` (stereo unspecified) was tested, and the activation was 1.71%. In the case of `CC1CCCN(CCOCCOc2ccccc2-c2ccccc2)C1` (stereo unspecified), the activation is reported as 1.05%. For `O=C1N/C(=C/c2cccs2)C(=O)N1Cc1ccc(F)cc1`, the activation was 27.5% (active). For `CN(CC(=O)Nc1ccc(Cl)cc1)C(=O)c1ccc(COc2ccccc2)cc1`, the activation was 5.21%. Work on `COc1ccc(-n2nnnc2-c2nc3ccccc3s2)cc1` yielded an activation of 4.69%. With `CN(C)C(CNC(=O)c1ccc(S(=O)(=O)NCc2ccco2)cc1)c1ccccc1` (stereo unspecified) the activation was 4.56%. With `CN1C(CC(=O)Nc2ccc(Br)cc2)c2ccccc2CC1(C)C` (stereo unspecified) the activation was 5.83%. `COC(=O)c1ccc(C23CC4(C2)[C@H](CN(Cc2cccnc2)[C@@H]4c2ccccc2)C3c2ccc(Cl)nc2)cc1` (stereo partly specified) was tested, and the activation was 5.91%. With `CCc1ccc(C(CNc2nc(C(F)(F)F)nc3ccccc23)N(C)C)cc1` (stereo unspecified) the activation was -2.05%. `COc1ccc(SC[C@H](Cc2ccccc2)N2CCN(CCc3ccccc3)CCC2=O)cc1` gave an activation of -1.8%. `CN1CCN(c2ccc([N+](=O)[O-])c(Sc3nc4ccccc4[nH]3)c2)CC1` gave an activation of -0.05%. In the case of `Cc1ccc(CNC(=O)CC(NC(=O)c2ccccc2)c2ccccc2)cc1` (stereo unspecified), the activation is reported as -9.71%. With `Cc1ccc(-n2c(SCC(=O)NCCC3=CCCCC3)nc3n[nH]c(C)c3c2=N)cc1Cl` the activation was 1.57%. `COc1cc(C(=O)OC(C)C(=O)NCC2CCCCC2)cc(NC(=O)c2ccco2)c1OC` (stereo unspecified) showed an activation of -2.12%. Compound `O=C(NCc1cn2ccsc2n1)Nc1ccc(Cl)cc1` has an activation of -5.53%. `O=C(NC1=CC(=O)c2ccccc2C1=O)c1ccccc1` showed an activation of 3.59%. `N#CC(C(=O)c1ccc(S(=O)(=O)N2CCCCCC2)cc1)c1nc2ccccc2[nH]1` (stereo unspecified) gave an activation of 5.09%. `Clc1ccc(COn2c(-c3ccc(Cl)cc3Cl)nc3ncccc32)cc1` was tested, and the activation was 0.23%. Compound `Cc1ccc(O)c(NC(=S)NC(=O)COc2ccc(Br)cc2)c1` has an activation of 0.97%. `CCCC(=O)NC(C)C(c1cccs1)N1CCN(c2ccccc2)CC1` (stereo unspecified) showed an activation of -1.26%. With `Cc1ccc(Nc2ccccc2N)cc1` the activation was 0.79%.
